For 26 molecules, growth results are on record in PubChem BioAssay (NCI).

Compounds without any hit were thinned out: in the full panel of roughly 83,000, 20% have a hit.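 Activity criterion: percent growth below 10, measured after cells in 96-well plates were exposed to a single compound concentration for 48 hours.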 A number with no mark means an inactive call. Activity calls are given as the source filed them.

Common to all, as to test: NCI-60 one-dose screen, 48 h (100 = growth as untreated, 0 = no growth, -100 = all killed)
Conditions in all cases: 10 µM unless noted

Test [1] deals with HCT-15 colon.
The test system of test [2] is HT29 colon.
Test [3] has as its system SNB-75 CNS.
The test system of test [4] is SNB-19 CNS.
For test [5], the system named is U251 CNS.
Test [6] concerns PC-3 prostate.
Test [7] concerns SK-MEL-5 melanoma.
Test [8] relates to UACC-62 melanoma.
In test [9] the test system is LOX IMVI melanoma.
Test [10] has as its system SK-MEL-28 melanoma.

Take `CC(=O)Nc1nc2c(s1)CC[C@@]1(C)C2=CC[C@H]2[C@@H]3CC[C@H](O)[C@@]3(C)CC[C@@H]21`: the growth is 29.5% in test [1]; 20.8% in [2]; 54.5% in test [3]; 62.1% in [4]; 48.5% in [5]; 67.8% in [6]. The growth in [7] is 53.7%; in test [8] it was 34.9%; in [9], 53.6%; in [10], 56.4%.
Turning to `COc1cc(NCCCN=C(N)N)c2ncccc2c1`, the growth was 98.6% in [1]; 83.9% in test [2]; 73.4% in [3]; 81.8% in test [4]; 58.5% in test [5]; 83.7% in [6]. Besides, the growth in [7] was 72.1%; in [8], 90.3%; in [9] it was 104%; in test [10] it was 99.6%.
Consider `CC1=C([Te]c2ccc(O)cc2)C(=O)c2ccccc2C1=O`, for which the growth in test [1] was 13.6%; in test [2] it was 1.03% (active); in test [3] it was -3.63% (active); in test [4], 12.3%; in [5] it was 10%; in test [6], 5.85% (active). Further, the growth was -94.6% (active) in [7], 5.4% (active) in test [8], 5.05% (active) in [9] and -12.4% (active) in test [10].
As for `CCN(CCO)C(Cc1ccccc1)c1ccccc1` (stereo not given), the growth is 94.3% in test [1]; 98.5% in test [2]; 99.8% in test [3]; 119% in test [4]; 115% in test [5]; 94.9% in test [6]. For the same molecule, the growth was 104% in test [7], 107% in [8], 92.6% in test [9] and 101% in [10].
Consider `CCn1cnc2c(Nc3cccc(Cl)c3)nc(N[C@@H]3CCCC[C@@H]3N)nc21`, for which the growth in [1] is 6.27% (active); in test [2], -4.11% (active); in test [3], -5.9% (active); in test [4], 7.42% (active); in test [5], 6.89% (active); in test [6], 4.71% (active). Further, the growth in [7] is -26.5% (active); in test [8], 10.2%; in test [9], -8.41% (active); in test [10], 22.8%.
Consider `CCC(=O)Nc1ccc(Cl)c(Cl)c1`, for which the growth was 101% in test [1]; 91.3% in test [2]; 102% in test [3]; 107% in test [4]; 95.7% in test [5]; 88.9% in test [6]. Moreover, the growth was 101% in test [7], 96.6% in test [8], 98.3% in [9] and 102% in test [10].
In the case of `CCCCCCCCOC(=O)CCN1CC1`, the growth was 101% in test [1]; 111% in test [2]; 110% in test [3]; 112% in test [4]; 95.6% in test [5]; 104% in test [6]. Also, the growth in test [7] was 105%; in test [8] it was 109%; in test [9], 96.9%; in [10] it was 113%.
Take `CC[C@H](C)[C@H](NC(=O)[C@H]1CCCCN1C)C(=O)N(C)[C@H](C[C@@H](O)c1nc(C(=O)N[C@@H](Cc2ccccc2)C[C@H](C)C(=O)O)cs1)C(C)C`: the growth is 96.5% in test [1]; 83.1% in test [2]; 59.7% in [3]; 65.2% in test [4]; 52.9% in test [5]; 81.2% in test [6]. The growth in test [7] was 63.7%; in [8], 41.1%; in test [9] it was 52.2%; in test [10] it was 82.8%.
On to `COc1ccc(/C=C\c2cc(OC)c(OC)c(OC)c2)cc1OCC(=O)Nc1nc2ccc(OC(F)(F)F)cc2s1`, for which the growth in [1] was 22.2%; in test [2] it was 97.5%; in [3], 7.25% (active); in [4], 42.7%; in test [5], 26%; in test [6] it was 34%. Besides, the growth in [7] is 27.3%; in test [8] it was 31.1%; in test [9], 27.1%; in [10], 34.4%.
Regarding `COC1OC(CO)C(O)C(O)[CH]1[Hg][O]C(C)=O` (stereo not given), the growth in test [1] was 87.1%; in [2] it was 79.8%; in test [3], 77.3%; in test [4], 94.4%; in [5], 67.7%; in test [6], 87.9%. The growth in test [7] was 86.2%; in test [8], 85.9%; in [9], 82.3%; in test [10], 97.5%.
With `CCOP(=O)(NC[C@H]1O[C@](O)(CO)[C@@H](O)[C@@H]1O)OCC`, the growth in [1] is 100%; in test [2] it was 96.2%; in [3], 80.2%; in test [4] it was 97%; in test [5] it was 101%; in test [6], 85.9%. The growth in test [7] was 96.5%; in test [8], 99.8%; in [9], 92.8%; in test [10], 116%.
For `Nc1ccc2c(c1)Cc1cc(Br)ccc1-2`, the growth is 101% in test [1]; 119% in test [2]; 76.6% in test [3]; 101% in test [4]; 104% in test [5]; 89.6% in test [6]. Further, the growth in [7] is 104%; in test [8], 88.8%; in test [9], 94.2%; in test [10], 116%.
For the molecule `CC1=C(CN)C2=C(C)C3(CC3)[C@@](C)(O)C(=O)C2=C1`, the growth in [1] was 96.4%; in [2], 94.5%; in [3] it was 57.7%; in test [4], 83.2%; in [5], 84%; in test [6], 88.3%. Further, the growth in test [7] is 98.8%; in test [8] it was 97%; in test [9], 91.6%; in [10], 94.8%.
On to `CCOc1ccccc1C(=O)OCC(Cl)(Cl)Cl`, for which the growth was 110% in [1]; 96.4% in test [2]; 98.3% in test [3]; 107% in test [4]; 102% in test [5]; 96.5% in test [6]. Further, the growth was 106% in test [7], 107% in test [8], 104% in test [9] and 118% in test [10].
In the case of `COc1ccc(C2=CC(c3ccc(OC)c(OC)c3)c3c(c4ccccc4oc3=O)O2)cc1OC` (stereo not given), the growth in test [1] was 13.6%; in test [2], 3.84% (active); in test [3] it was -4.06% (active); in [4], 17.9%; in [5], 24.2%; in test [6], -18.3% (active). In addition, the growth in test [7] was 17.1%; in [8], 36.8%; in [9], 36%; in test [10] it was 50.9%.
Regarding `COc1ccc(/C=C\c2cc(OC)c(OC)c(OC)c2)cc1OCC(=O)Nc1nc2ccc(F)cc2s1`, the growth in [1] was 45%; in [2], 39.9%; in [3], 15.6%; in test [4], 72.6%; in test [5] it was 21.2%; in test [6], 40.4%. The growth in [7] was -0.28% (active); in [8], 32.4%; in [9] it was 19.1%; in test [10], 69.5%.
As to `c1ccc(Nc2nc(-c3ccccc3)c[se]2)cc1`, the growth in test [1] is 86.9%; in test [2], 102%; in [3] it was 83%; in test [4] it was 91.7%; in [5] it was 84.4%; in [6], 83.6%. For the same molecule, the growth is 89.2% in [7], 78.7% in test [8], 93.5% in [9] and 98.8% in [10].
Regarding `COC(=O)CC[C@H](Cc1ccccc1)NC(=O)c1csc([C@@H](C[C@H](C(C)C)N(C)C(=O)[C@@H](NC(=O)[C@H]2CCCCN2C)C(C)C)OC(C)=O)n1`, the growth is 57.6% in test [1]; 5.29% (active) in [2]; 34.3% in test [3]; 44.2% in test [4]; 12.5% in test [5]; 39.8% in [6]. Moreover, the growth in test [7] was -13.4% (active); in [8], 34.4%; in test [9], 29.3%; in test [10], 77.3%.
For the molecule `C=CC[Se]C(=O)c1ccccc1OC(C)=O`, the growth in test [1] is 17.8%; in test [2], 14.4%; in test [3], -65.1% (active); in [4], -23.2% (active); in [5] it was -44% (active); in test [6], -28.3% (active). The growth in test [7] was -35.7% (active); in test [8], -15.2% (active); in [9], 21.7%; in test [10] it was 4.12% (active).
As for `Clc1ccc2nnnn2n1`, the growth in test [1] was 24.7%; in test [2] it was 12.9%; in [3], 80.3%; in [4] it was 91.7%; in test [5] it was 34.4%; in test [6] it was 25.7%. For the same molecule, the growth in [7] was 30.2%; in [8] it was 45.4%; in test [9], 16.3%; in test [10], 51.9%.
For the molecule `CC(C)COC(C[N+](=O)[O-])C(Cl)(Cl)Cl` (stereo not given), the growth is 105% in test [1]; 106% in test [2]; 90.4% in test [3]; 106% in test [4]; 95.7% in test [5]; 91% in [6]. For the same molecule, the growth in [7] was 112%; in [8], 101%; in [9] it was 103%; in test [10], 99.4%.
In the case of `C[C@]12CC[C@H]3[C@@H](CC4SC(N)=NC45C/C(=N/NC(N)=O)CC[C@]35C)[C@@H]1CCC2=O` (stereo not given in full), the growth in test [1] was -47.8% (active); in test [2], 13.2%; in test [3], 99%; in test [4], -9.98% (active); in test [5] it was -69.9% (active); in test [6], 57.3%. In addition, the growth in test [7] is 20.6%; in [8], 38.9%; in test [9] it was -67.6% (active); in [10], 13%.
As for `CCOC(=S)S[C@H]1C[C@@H]2[C@H](CC[C@]3(C)C(=O)CC[C@@H]23)[C@@]2(C)CCC(=O)C=C12`, the growth is 101% in [1]; 111% in test [2]; 93.1% in test [3]; 99.5% in [4]; 102% in [5]; 106% in test [6]. Further, the growth was 103% in [7], 94.3% in test [8], 97.9% in test [9] and 104% in test [10].
Consider `CC12CCC(O)CC1=CCC1C2CCC2(C)C(O)CCC12` (stereo not given), for which the growth was 105% in test [1]; 101% in test [2]; 88% in test [3]; 86.7% in test [4]; 105% in [5]; 94.1% in test [6]. Besides, the growth in test [7] is 98.2%; in test [8] it was 102%; in test [9], 99.5%; in test [10], 106%.
`COC(=O)[C@@H](C)C[C@H](Cc1ccccc1)NC(=O)c1cccc([C@@H](C[C@H](C(C)C)N(C)C(=O)[C@@H](NC(=O)[C@H]2CCCCN2C)C(C)C)OC(C)=O)n1`: the growth is 10.6% in test [1]; 6.05% (active) in [2]; 26.5% in test [3]; 18.5% in test [4]; 14.6% in test [5]; 28.7% in test [6]. The growth is -50.6% (active) in test [7], 29.1% in test [8], 13.6% in test [9] and 67.2% in test [10].
Consider `C=CCCCN=C=S`, for which the growth in test [1] was 55.4%; in [2] it was 37.4%; in [3], 64.2%; in [4], 84.2%; in test [5], 79.5%; in test [6], 87%. The growth in [7] is 95.1%; in test [8], 63.4%; in [9], 53.8%; in test [10] it was 83.2%.
